One experiment addresses T1, ETS1 (UniProt P14921).
T1 sequence: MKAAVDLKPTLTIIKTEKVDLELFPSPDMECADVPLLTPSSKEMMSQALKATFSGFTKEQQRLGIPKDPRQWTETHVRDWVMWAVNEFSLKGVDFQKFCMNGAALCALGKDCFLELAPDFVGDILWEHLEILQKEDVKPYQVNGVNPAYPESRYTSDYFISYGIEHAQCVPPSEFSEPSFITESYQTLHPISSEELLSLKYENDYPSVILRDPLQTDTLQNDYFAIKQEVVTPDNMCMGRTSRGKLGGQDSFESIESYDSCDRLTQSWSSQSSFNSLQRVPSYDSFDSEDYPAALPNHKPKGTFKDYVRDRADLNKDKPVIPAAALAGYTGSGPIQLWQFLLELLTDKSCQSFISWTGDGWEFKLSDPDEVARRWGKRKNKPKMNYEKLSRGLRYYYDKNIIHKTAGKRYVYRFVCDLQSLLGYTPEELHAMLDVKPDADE
Put plainly: ETS1 binding intensity (PBM fluorescence) in presence of RUNX1, normalised to ETS1-only experiment (arbitrary fluorescence units); higher = stronger binding. To be noted: ETS1 concentration 1 nM; RUNX1 concentration 25 nM.
Chain of RUNX1 (Q01196 whole entry): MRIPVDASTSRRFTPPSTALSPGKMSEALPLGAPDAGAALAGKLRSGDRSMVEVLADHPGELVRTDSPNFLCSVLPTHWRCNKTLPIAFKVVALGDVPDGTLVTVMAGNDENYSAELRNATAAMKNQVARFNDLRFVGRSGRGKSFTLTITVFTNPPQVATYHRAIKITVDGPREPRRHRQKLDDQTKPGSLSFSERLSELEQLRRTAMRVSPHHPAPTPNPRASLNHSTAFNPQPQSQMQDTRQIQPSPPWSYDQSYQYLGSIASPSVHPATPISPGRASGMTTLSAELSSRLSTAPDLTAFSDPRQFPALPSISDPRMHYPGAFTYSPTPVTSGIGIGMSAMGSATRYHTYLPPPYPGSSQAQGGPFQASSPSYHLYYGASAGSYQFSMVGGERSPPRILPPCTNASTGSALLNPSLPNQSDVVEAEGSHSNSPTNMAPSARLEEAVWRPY
Turning to ACAAAACAAACACATCCCCCAAACCGCCAAACTACA, the ETS1 binding intensity is 627.
In the case of GCGCACTTCCGGGCTGGTGAACGCGGTGACGTCACC, the ETS1 binding intensity worked out at 1210.
Consider ACACCTCAGGCAGGATGTGGTAGGGGTTGCCCCAGA, for which the ETS1 binding intensity was determined as 6810.
Turning to ACAGACCAGGGGATTTCCTGTGGGTGGAGTCCTCAG, the ETS1 binding intensity was found to be 771.
For the sequence AGGCGGCAGGAAATGACCCCATCCCGCAGCCTGGGC, the ETS1 binding intensity amounted to 5190.
For CCGAGCTTAACGACATCCTGCGGCTCAGCGTGGAGG, the ETS1 binding intensity amounted to 471.
For the sequence GTATCACTTCCTGTTTTCCTCTGTGGCTTACTGCTG, the ETS1 binding intensity came to 3330.
Still for that read-out and setting: the result for ACAAGGAGGAAAAGGAAATGAACCACGAATAGCAAA reads 1160; that for AGGCCGCTTCCTCCCACATGAAACCGCAGGCTTCGG, 1590.
On to TCTTTGAGAAGCGGATGTGGTAAACTTGCCTCTGTT, for which the ETS1 binding intensity was found to be 36600.
On to AGCGCCGGAAGTGTGTCTGCGTAAAACTGCGGCTCG, for which the ETS1 binding intensity was 3720.
Regarding GGCTCGGTGCTGCTTCCTGTGTGGTCAGGATCACAG, the ETS1 binding intensity was found to be 4270.
For AAGAGGAAGTCCCAAATTGCTTTTTAACCACCAACA, the ETS1 binding intensity amounted to 874.
Take ACTTACAAAGGAAGTGACAGAACCACAGAAAAGACC: the ETS1 binding intensity turned out to be 2660.
As for TACGTCACTTCCGGGCCGCCGTCCTGCGGGCAAGGG, the ETS1 binding intensity came out at 3920.
AATGCCGGATATTGGTTCTGGTAAGCCACAAAAAAG: the ETS1 binding intensity was 4090.
With GCTTCTGAGGAAGTGCGTTTTGTGGGTAGGTGGAGT, the ETS1 binding intensity was found to be 1410.
As to CGTTTCCTGTCTGGGACTGCGCCCACGCGGTCACGT, the ETS1 binding intensity stood at 922.
Same read-out and setting: as for AGATGCAGAACAGGAAGTGGTTTAGAAAGCCACTCT, the figure is 13700; as for TTGGTTGTTGCCAGAGGATGTGGGTTGGCGGGGGAG, 4480; as for GCCGCCTCTTCCTGTGTTGCAAACCACAGGTCCACC, 2340.
As to TTGTCACGTCCGGCACGCCGCGAACCGCAAGGAACC, the ETS1 binding intensity was 1800.
With TTTCACTTCCGGCATGTTTTTCACCCACAGGGATAT, the ETS1 binding intensity is 3980.
For the sequence GGCTGGCCTAGGAACTTCCGCCACAAGTCCCGCCCC, the ETS1 binding intensity was determined as 2220.
Take GCGATCGGAGCGGAAGTGGAGCTACCGCCACCGCCG: the ETS1 binding intensity was determined as 8910.
On the same count and under the same terms, as for GCGAGCACTTCCGGTGTGTGAGCCTGCGGTTGCTAC, the figure is 22400.
GAGGGGTGGGGGAGGAAGGCTGCGGTTTCTGCTGGG: the ETS1 binding intensity was determined as 2180.
Turning to AGCGCCCCATCCCGCGGATGTGGTAAAGCTTCGCGC, the ETS1 binding intensity worked out at 4400.
GGGGCTCCGCAGGAAGTAGGGCTCCCACAACTTTGC: the ETS1 binding intensity came to 2310.
Consider GGCAGCAAGAAAGGAAATAGTGTGGTTGGGTGGAGA, for which the ETS1 binding intensity came to 1640.
On the same count and under the same terms, the result for ACCGGCCGAGCCAACTTCCGGCCGCAGAGGCTGCCG reads 7630; that for CCAGACCCGGCGGAACTACCGTGCCCACAAGGCAGC, 564.
On to AACAAACCGGATGGGGTTGCCACCCGCAATCTTGTC, for which the ETS1 binding intensity is 5130.
The same measure, in the same setting: as for CGCCTCATTTCCTGTGCAACTGCGGTAAAAATAGGA, the figure is 5000; as for GCGGGGACCCGGATGTGTGTGGTGGCGGCGGCCGAA, 3350.
As to GCCACAGCCGGAAGCAGGCTGACCACAAGTGCTAAG, the ETS1 binding intensity worked out at 18700.
Still for that read-out and setting: the result for CTGTGAGGCGGAAGTGGCGGGCTCTGTGGGCGCAAG reads 8270; that for CCCAGGCTTCCGGGTTGAATATGTGGGCTGAGGCGA, 415.
Take GCAATGCCGCTACCGGAAGTGCGGGTCGCGCTCCCG: the ETS1 binding intensity turned out to be 26000.
As for CTCCACCGGATGCAGCAATGAAGGCCGCAGGAATGG, the ETS1 binding intensity was 3990.

Another experiment concerns the target RUNX1 (UniProt Q01196). Put plainly: RUNX1 binding intensity (PBM fluorescence) in presence of ETS1, normalised to RUNX1-only experiment (arbitrary fluorescence units); higher = stronger binding. To be noted: RUNX1 concentration 2 nM; ETS1 concentration 25 nM. As for the experimental part:
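Cooperative gcPBM on 36-bp genomic probes with neighbouring ETS1 and RUNX1 sites. Recombinant human RUNX1 (2 nM) was incubated alone or with ETS1 (25 nM) and detected with anti-RUNX1 antibody plus Alexa488 secondary. Values are medians over 4 replicate spots; the RUNX1+ETS1 data were normalised to the RUNX1-only data. The probes sit in constant array flanks that are not printed.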
As for ACAAAACAAACACATCCCCCAAACCGCCAAACTACA, the RUNX1 binding intensity came to 1300.
In the case of GCGCACTTCCGGGCTGGTGAACGCGGTGACGTCACC, the RUNX1 binding intensity amounted to 1720.
ACACCTCAGGCAGGATGTGGTAGGGGTTGCCCCAGA: the RUNX1 binding intensity was 2700.
Take ACAGACCAGGGGATTTCCTGTGGGTGGAGTCCTCAG: the RUNX1 binding intensity came out at 1500.
Take AGGCGGCAGGAAATGACCCCATCCCGCAGCCTGGGC: the RUNX1 binding intensity came out at 2040.
Same read-out and setting: the result for CCGAGCTTAACGACATCCTGCGGCTCAGCGTGGAGG reads 1190; that for GTATCACTTCCTGTTTTCCTCTGTGGCTTACTGCTG, 3210; that for ACAAGGAGGAAAAGGAAATGAACCACGAATAGCAAA, 948.
In the case of AGGCCGCTTCCTCCCACATGAAACCGCAGGCTTCGG, the RUNX1 binding intensity is 10900.
As for TCTTTGAGAAGCGGATGTGGTAAACTTGCCTCTGTT, the RUNX1 binding intensity is 10000.
Regarding AGCGCCGGAAGTGTGTCTGCGTAAAACTGCGGCTCG, the RUNX1 binding intensity stood at 1520.
In the case of GGCTCGGTGCTGCTTCCTGTGTGGTCAGGATCACAG, the RUNX1 binding intensity turned out to be 1790.
As to AAGAGGAAGTCCCAAATTGCTTTTTAACCACCAACA, the RUNX1 binding intensity came out at 888.
In the case of ACTTACAAAGGAAGTGACAGAACCACAGAAAAGACC, the RUNX1 binding intensity was 1240.
For TACGTCACTTCCGGGCCGCCGTCCTGCGGGCAAGGG, the RUNX1 binding intensity came to 2270.
As for AATGCCGGATATTGGTTCTGGTAAGCCACAAAAAAG, the RUNX1 binding intensity amounted to 1390.
As to GCTTCTGAGGAAGTGCGTTTTGTGGGTAGGTGGAGT, the RUNX1 binding intensity came out at 878.
Take CGTTTCCTGTCTGGGACTGCGCCCACGCGGTCACGT: the RUNX1 binding intensity came to 2450.
As for AGATGCAGAACAGGAAGTGGTTTAGAAAGCCACTCT, the RUNX1 binding intensity came out at 2720.
In the case of TTGGTTGTTGCCAGAGGATGTGGGTTGGCGGGGGAG, the RUNX1 binding intensity was determined as 933.
For GCCGCCTCTTCCTGTGTTGCAAACCACAGGTCCACC, the RUNX1 binding intensity came out at 4540.
For TTGTCACGTCCGGCACGCCGCGAACCGCAAGGAACC, the RUNX1 binding intensity amounted to 2720.
Turning to TTTCACTTCCGGCATGTTTTTCACCCACAGGGATAT, the RUNX1 binding intensity was 2750.
The same measure, in the same setting: as for GGCTGGCCTAGGAACTTCCGCCACAAGTCCCGCCCC, the figure is 1390; as for GCGATCGGAGCGGAAGTGGAGCTACCGCCACCGCCG, 1290; as for GCGAGCACTTCCGGTGTGTGAGCCTGCGGTTGCTAC, 3050.
The same measure, in the same setting: as for GAGGGGTGGGGGAGGAAGGCTGCGGTTTCTGCTGGG, the figure is 11100; as for AGCGCCCCATCCCGCGGATGTGGTAAAGCTTCGCGC, 1570.
For GGGGCTCCGCAGGAAGTAGGGCTCCCACAACTTTGC, the RUNX1 binding intensity worked out at 1040.
As to GGCAGCAAGAAAGGAAATAGTGTGGTTGGGTGGAGA, the RUNX1 binding intensity was 1010.
ACCGGCCGAGCCAACTTCCGGCCGCAGAGGCTGCCG: the RUNX1 binding intensity turned out to be 1840.
Same read-out and setting: as for CCAGACCCGGCGGAACTACCGTGCCCACAAGGCAGC, the figure is 894.
Regarding AACAAACCGGATGGGGTTGCCACCCGCAATCTTGTC, the RUNX1 binding intensity was 2140.
On to CGCCTCATTTCCTGTGCAACTGCGGTAAAAATAGGA, for which the RUNX1 binding intensity stood at 4630.
Same read-out and setting: as for GCGGGGACCCGGATGTGTGTGGTGGCGGCGGCCGAA, the figure is 1220; as for GCCACAGCCGGAAGCAGGCTGACCACAAGTGCTAAG, 6190; as for CTGTGAGGCGGAAGTGGCGGGCTCTGTGGGCGCAAG, 1430.
On to CCCAGGCTTCCGGGTTGAATATGTGGGCTGAGGCGA, for which the RUNX1 binding intensity came to 1420.
As for GCAATGCCGCTACCGGAAGTGCGGGTCGCGCTCCCG, the RUNX1 binding intensity is 1620.
CTCCACCGGATGCAGCAATGAAGGCCGCAGGAATGG: the RUNX1 binding intensity amounted to 1130.

The values are drawn from the supplement of paper PMC10681739.
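Throughout, for RUNX1 binding intensity (PBM fluorescence) in presence of ETS1, normalised to RUNX1-only experiment: Full-length recombinant human ETS1 or RUNX1 bound to double-stranded 36-bp genomic probes on microarrays, detected by protein-specific primary antibody and Alexa488 secondary, spot fluorescence as median of four replicate spots.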
